Sampled rows, rich in hits. Any-hit rate of the full collection: about 3.1%.
Nrf2 block: Nrf2 pathway inhibition; A549 ARE-Fluc reporter, luciferase luminescence, 18-24 h; Potency, µM (doses to about 46 µM), without a hit: at the highest dose activity change, negative = inhibition, hits mostly inhibitors; hit rate 2.1% among 360,000; further: on the % scale 0 is the no-effect control and ±100 the full control effect; nearly all actives have a fitted effect of over 60% in size
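Nrf2 function is reported as luminescence of an ARE-controlled luciferase in A549 cells. Compounds were tested at several concentrations, and a CellTiter-Fluor read on the same wells flagged cytotoxicity.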
rTrxR1 inhibitor: inhibitors of rat thioredoxin reductase 1 | hit rate 1% among 390,000 | O89049 | recombinant rTrxR1, NADPH fluorescence consumption, selenite substrate | Potency, µM (titrated, usually from 114 µM), for the others: top-dose activity change, negative = inhibition, usual class: inhibitors; further: on the % scale 0 is the no-effect control and ±100 the full control effect; nearly all actives have a fitted effect of over 65% in size
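Rat TrxR1 (90 nM in the dispensed reagent) was pre-reduced with 400 uM NADPH for 5 min at room temperature, then incubated with compound for 15 min. After 400 uM selenite was added, NADPH fluorescence (Ex 340/Em 450 nm) was followed for 8 min.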
A549 tox: kills or reduces viability of A549 cells in Nrf2 counter-screen. A549 ARE-Fluc cells, CellTiter-Fluor viability, 18-24 h. Potency, µM (doses to about 46 µM), for inactives: top-dose activity change, negative = cytotoxicity, actives largely listed as inhibitors. hit rate 0.16% among 390,000. AID 504648; further: on the % scale 0 is the no-effect control and ±100 the full control effect
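A549 ARE_Fluc cells in 5% FBS OPTI-MEM were exposed to compounds in concentration-response for 18-24 h at 37 deg C. Viability was read by CellTiter-Fluor fluorescence (Ex 405/Em 525) after 30 min, before the luciferase read.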
TrxR1 substrate: is turned over as a substrate by rat TrxR1; O89049; purified TrxR1 substrate turnover, NADPH consumption readout; Potency, µM (top dose mostly 114 µM), without a hit: at the highest dose activity change, negative = substrate turnover; hit rate 0.01% among 390,000; AID 588456; further: on the % scale 0 is the no-effect control and ±100 the full control effect; nearly all actives have a fitted effect of over 50% in size
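Rat TrxR1, dispensed at 90 nM, was prereduced with 400 uM NADPH (final) for 5 min at ~22 deg C, then incubated with compound 15 min before 400 uM selenite. A first-read NADPH fluorescence drop versus no-compound background flagged substrates.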
Mito fusion yeast: inhibitors of mitochondrial division or activators of mitochondrial fusion; S. cerevisiae fusion-defective mutant growth rescue, CellTiterGlo 48 h; Potency, µM (doses to about 46.1 µM), without a hit: at the top dose growth rescue (activation), actives largely listed as activators; hit rate 0.23% among 320,000; further: % of control where 0% means no effect; nearly all actives have a fitted effect of over 45% in size
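Yeast fusion mutant, YPEG (non-fermentable carbon), compound, 48 h at 37C non-permissive; CellTiterGlo added, 10 min RT, luminescence read. Rescued growth = division inhibition.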
mIDH1 inhibitor: human IDH1 R132H inhibition. O75874. IDH1-R132H enzyme, NADPH consumption, diaphorase/resazurin fluorescence. Potency, µM (top dose mostly 76.6 µM), inactives show at the highest dose activity change, negative = inhibition, most hits filed as inhibitors. hit rate 0.093% among 390,000. AID 602179; further: on the % scale 0 is the no-effect control and ±100 the full control effect; nearly all actives have a fitted effect of over 65% in size
Target sequence (O75874 whole entry R132H, stated change not applied): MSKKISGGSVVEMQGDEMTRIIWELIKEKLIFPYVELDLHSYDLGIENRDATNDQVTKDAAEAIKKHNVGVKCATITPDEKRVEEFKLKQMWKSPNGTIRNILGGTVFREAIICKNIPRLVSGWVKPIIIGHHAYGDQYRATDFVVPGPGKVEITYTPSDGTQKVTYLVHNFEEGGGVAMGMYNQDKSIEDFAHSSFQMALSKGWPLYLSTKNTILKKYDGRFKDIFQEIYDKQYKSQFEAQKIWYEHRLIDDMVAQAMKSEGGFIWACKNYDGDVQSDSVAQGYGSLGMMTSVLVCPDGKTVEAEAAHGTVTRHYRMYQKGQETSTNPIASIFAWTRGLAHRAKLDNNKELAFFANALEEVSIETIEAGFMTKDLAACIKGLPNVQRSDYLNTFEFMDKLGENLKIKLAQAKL
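IDH1-R132H (0.5 ug/mL) preincubated 30 min with compound, then NADPH (0.016 mM) and alpha-KG (2 mM) added; 80 min at RT, pH 7.5. Remaining NADPH coupled via diaphorase/resazurin to fluorescence (540/590 nm); concentration-response curves normalized to no-enzyme control.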
* = called active by the depositor; ! = not confirmed by another sample; [ ] = dose if it differs, or a comment. The call rests on the fitted dose curve; in most records, active means well fitted curve in the direction sought with a large enough effect; inconclusive means small, poorly fitted or top-dose-only effect, or another doubt; inactive means no such curve, though single readings can be large; an effect the other way counts as inactive or inconclusive. Potency means the concentration at half of the fitted maximal effect.

Fc1cccc(Cl)c1C1Nc2cccc3cccc(c23)N1 was read as Nrf2 block -21%, rTrxR1 inhibitor 56µM*, A549 tox -9%, TrxR1 substrate -4%, Mito fusion yeast -10% and mIDH1 inhibitor -3%.
For CCOc1ccc2c(c1)c(=O)c(S(=O)(=O)c1ccc(C)cc1)cn2Cc1ccccc1Cl the results were Nrf2 block -17%, rTrxR1 inhibitor 6%, A549 tox 6%, TrxR1 substrate 3% and mIDH1 inhibitor -10%.
CN(C)c1ccc(/C=C/c2ccnc3c(Cl)cccc23)cc1 was read as rTrxR1 inhibitor -7% and TrxR1 substrate -7%.
`CCOc1ccccc1CNCCCSc1nnnn1C` gave Nrf2 block 6%, rTrxR1 inhibitor 7%, A549 tox 3%, TrxR1 substrate 2% and mIDH1 inhibitor -1%.
CN(CC(=O)Nc1cccc(F)c1)C(=O)c1cccc(S(=O)(=O)N2CCN(c3ccc(F)cc3)CC2)c1 was read as Nrf2 block 16µM*, rTrxR1 inhibitor 17%, A549 tox inconclusive, TrxR1 substrate -8% and mIDH1 inhibitor -9%.
For CC(C)Cn1c(SCC(=O)N2CCc3ccccc3C2)nc2cc(Cl)ccc2c1=O the results were Nrf2 block -1%, rTrxR1 inhibitor -6%, A549 tox 0%, TrxR1 substrate -6%, Mito fusion yeast 10% and mIDH1 inhibitor inconclusive.
Screening CCN(CC)c1ccc(/C=C/C2=C3C=CC=CC3NC=C2)cc1 (stereo not drawn) returned rTrxR1 inhibitor 12% and TrxR1 substrate -3%.
COc1ccc(CCN2CC(C(=O)N(C)Cc3ccccn3)CCC2=O)cc1 (stereo not drawn) was read as mIDH1 inhibitor -1%.
`Cc1cc2nc(SCCOC(=O)Nc3ccccc3)nc(C)c2cc1C` gave Nrf2 block 21µM*, rTrxR1 inhibitor 9%, A549 tox -11%, TrxR1 substrate 0%, Mito fusion yeast -9% and mIDH1 inhibitor -3%.
COc1ccccc1/C=C/c1nc(S(=O)(=O)c2ccccc2)c(N2CCC(C(N)=O)CC2)o1 was read as Nrf2 block inconclusive, rTrxR1 inhibitor 2%, A549 tox -7%, TrxR1 substrate 118%, Mito fusion yeast 35µM* and mIDH1 inhibitor -2%.
For C=CCOC(=O)C1=C(C)NC(=S)NC1/C=C/c1ccccc1 (stereo not drawn) the results were Nrf2 block inconclusive, rTrxR1 inhibitor 22%[57.1 µM], A549 tox -1%, TrxR1 substrate 8%[57.1 µM], Mito fusion yeast -2% and mIDH1 inhibitor 3%.
For Cc1ccc(NS(=O)(=O)c2ccc(-n3cccn3)cc2)cc1F the results were Nrf2 block 15µM*, rTrxR1 inhibitor 14%, A549 tox -2%, TrxR1 substrate -1%, Mito fusion yeast 2% and mIDH1 inhibitor 0%.
COc1cc(/C=C/c2cc(OC(C)=O)c3ccccc3n2)c(OC(C)=O)c([N+](=O)[O-])c1 was read as Nrf2 block inconclusive, rTrxR1 inhibitor -7%, A549 tox 15µM*, TrxR1 substrate -5%, Mito fusion yeast -1% and mIDH1 inhibitor -9%.
For CC(C(=O)NCCCc1ccccc1)n1cccc1C(=O)c1ccccc1 (stereo not drawn) the results were Nrf2 block inconclusive, rTrxR1 inhibitor 7%, A549 tox 6%, TrxR1 substrate 1%, Mito fusion yeast 22µM* and mIDH1 inhibitor -1%.
O=C(CCN1CCC(c2ccc(Cl)s2)=N1)c1ccc(Cl)s1 was read as Nrf2 block 1%, rTrxR1 inhibitor 2.8µM*, A549 tox 4%, TrxR1 substrate 2%, Mito fusion yeast 0% and mIDH1 inhibitor -1%.
Screening Cc1ccccc1CS(=O)(=O)c1nnc([C@H](CC(C)C)NC(=O)OC(C)(C)C)o1 returned rTrxR1 inhibitor 4µM*, A549 tox 9%, TrxR1 substrate 9%, Mito fusion yeast -25% and mIDH1 inhibitor 0%.
For COc1cc(-c2ccc3ncnc(NCc4ccc(C)o4)c3c2)cc(OC)c1OC the results were Nrf2 block inconclusive and A549 tox -15%.
`O=C(NCC(c1ccco1)N1CCN(c2ccccc2F)CC1)c1cccs1` (stereo not drawn) gave Nrf2 block -4%, rTrxR1 inhibitor -10%, A549 tox 0%, TrxR1 substrate -16%, Mito fusion yeast 17% and mIDH1 inhibitor 4%.
For O=C(COc1ccc(Br)cc1Br)Nc1ccc(S(=O)(=O)Nc2ncccn2)cc1 the results were rTrxR1 inhibitor 8%[57.1 µM], A549 tox -1%, TrxR1 substrate -6%[57.1 µM] and mIDH1 inhibitor -12%.
For Cc1cc(C)c(NS(=O)(=O)c2ccc3c(c2)CC(C)N3C(=O)C2CCC2)c(C)c1 (stereo not drawn) the results were Nrf2 block 21µM*, rTrxR1 inhibitor 18%, A549 tox -5%, TrxR1 substrate 0% and mIDH1 inhibitor -2%.
Screening O=C(O)c1cc(NCc2cc(O)ccc2O)ccc1O returned Nrf2 block -15%, rTrxR1 inhibitor 40µM*, A549 tox -9% and TrxR1 substrate 7%.
Cc1csc(NC(=O)c2ccc(S(=O)(=O)N3CCCC3)cc2)n1 was read as Nrf2 block inconclusive, rTrxR1 inhibitor 8%, A549 tox -20%, TrxR1 substrate 6%, Mito fusion yeast 4% and mIDH1 inhibitor 1%.
CC(C)C[C@H](N)CSSC[C@@H](N)CC(C)C was read as rTrxR1 inhibitor 137%[57.1 µM].
For Cc1nn(-c2ccc(N3CCCCC3)nn2)c(C)c1CCC(=O)NCc1ccc(Cl)cc1 the results were Nrf2 block inconclusive, rTrxR1 inhibitor 17%[57.1 µM], A549 tox 0%, TrxR1 substrate 5%[57.1 µM] and mIDH1 inhibitor 19%.
For Brc1ccc(C2Nc3cccc4cccc(c34)N2)o1 the results were Nrf2 block -7%, rTrxR1 inhibitor 25µM*, A549 tox -23%, TrxR1 substrate 3%, Mito fusion yeast 1% and mIDH1 inhibitor 16%.
NC(N)=NCCC[C@H](NC(=O)CNC(=O)c1ccccc1)C(=O)Nc1cc(C(F)(F)F)ccc1Cl was read as Nrf2 block -13% and A549 tox -3%.
For CC(C)N(C1=N/C(=C\c2ccco2)C(=O)N1c1ccccc1)C(C)C the results were Nrf2 block 7%, rTrxR1 inhibitor -34%, A549 tox 2%, TrxR1 substrate -7%, Mito fusion yeast -2% and mIDH1 inhibitor 9%.
